Experimental data from PubChem BioAssay (NCATS).
Where “and” joins values, the source holds several entries; their conditions need not be identical. Equal values may be shown once. Records with an inconclusive call do not appear. Calls of active or inactive are those of the source. Calls follow the shape of the dose curve; as a rule, active = well fitted inhibition curve with a large enough effect; inconclusive = small, poorly fitted or top-dose-only effect; inactive = flat fitted curve, though single readings scatter.

What was measured:
NIH3T3 [1] = test: Cytotoxic Profiling of Annotated Libraries Using Quantitative High-Throughput Screening (AID 1296008); settings: Five cell lines viability, CellTiter-Glo ATP luminescence, 48-72 h; max response: hits give low values
Outline: (§1)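 Cytotoxicity was measured as CellTiter-Glo ATP luminescence, read after 10 min at room temperature. Compound treatment of the cells lasted 48 or 72 hr at 37 degrees Celsius in a qHTS format.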

MCC-13 = test: qHTS assay to identify novel small-molecules to repurpose for Merkel cell carcinoma treatment (AID 1296009); settings: MCC and control cell lines, CellTiter-Glo viability, 72 h; series mostly up to 46 µM
Outline: (§2)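 After compound transfer in DMSO, plates were kept 72 hr at 37 degree celsius. Luminescent ATP signal from CellTiter-Glo served as viability measure, normalized against DMSO and no-cell controls.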

KB-3-1 = test: Cytotoxic Profiling of Annotated Libraries Using Quantitative High-Throughput Screening (AID 1296008); settings: Five cell lines viability, CellTiter-Glo ATP luminescence, 48-72 h; max response: hits give low values
Outline: as §1

MCC-26 = test: qHTS assay to identify novel small-molecules to repurpose for Merkel cell carcinoma treatment (AID 1296009); settings: MCC and control cell lines, CellTiter-Glo viability, 72 h; series mostly up to 46 µM
Outline: as §2

MKL-2 = test: as above; settings: MCC and control cell lines, CellTiter-Glo viability, 72 h; series mostly up to 46 µM
Outline: as §2

MKL-1 = test: as above; settings: MCC and control cell lines, CellTiter-Glo viability, 72 h; series mostly up to 46 µM
Outline: as §2

UISO = test: as above; settings: MCC and control cell lines, CellTiter-Glo viability, 72 h; series mostly up to 46 µM
Outline: as §2

HACAT = test: as above; settings: MCC and control cell lines, CellTiter-Glo viability, 72 h; at 44.8 µM (top of the series) unless noted
Outline: as §2

NIH3T3 [2] = test: as above; settings: MCC and control cell lines, CellTiter-Glo viability, 72 h; at 44.8 µM (top of the series) unless noted
Outline: as §2
% is scaled to controls: 0 for no effect and ±100 for the full control effect; potency is read from the fitted curve at half-maximal effect.
Also: nearly all actives have a fitted effect of over 60% in size.

NC(=O)N1CCC(CC(=O)N2CCC([C@H]3c4ncc(Br)cc4CCc4cc(Cl)cc(Br)c43)CC2)CC1
inactive: max response (NIH3T3 [1]) -22.6% | Potency (MCC-13)

C[C@]12CC[C@@H]3c4ccc(O)cc4CC[C@H]3[C@H]1CC[C@H]2O
inactive: Potency (MCC-13) | Potency (MCC-26) | Potency (MKL-2)
active: Potency (KB-3-1) 11.8 µM

N#CC(=C(N)Sc1ccc(N)cc1)c1ccccc1C(F)(F)F
inactive: max response (KB-3-1) -9.42% | Potency (MCC-26) | Potency (MKL-1) | Potency (MKL-2) | Potency (UISO)

CC(C)Oc1ccc(C(=O)N[C@H](CNC(=O)CN(C)C)Cc2ccc(-c3cn4cccc([C@H](C)O)c4n3)cc2)cc1Cl
active: Potency (KB-3-1) 0.332 µM
inactive: Potency (MCC-26) | Potency (MKL-1) | Potency (MKL-2)

COc1cc(C=CC(=O)CC(=O)C=Cc2ccc(O)c(OC)c2)ccc1O
active: Potency (KB-3-1) 38.2 µM | Potency (MKL-1) 10.8 µM | Potency (MKL-2) 8.55 µM | Potency (UISO) 21.5 µM

NC(=NCCCCCCN=C(N)N=C(N)Nc1ccc(Cl)cc1)N=C(N)Nc1ccc(Cl)cc1
inactive: Potency (MCC-26)
active: Potency (KB-3-1) 8.33 µM | Potency (MKL-2) 11.8 µM

C=CC(=O)N1CCc2ccc(-n3c(=O)ccc4cnc5ccc(-c6cnn(C)c6)cc5c43)cc21
active: Potency (KB-3-1) 4.18 µM | Potency (MKL-1) 1.87 µM | Potency (MKL-2) 1.87 µM | Potency (UISO) 6.62 µM

C=CC(=O)Nc1ccc2ncnc(Nc3ccc(OCc4cccc(F)c4)c(Cl)c3)c2c1
active: Potency (KB-3-1) 9.35 µM | Potency (MCC-13) 3.72 µM | Potency (MKL-1) 0.118 µM

O=C(CCCCCCC(=O)Nc1cccnc1)NO
active: Potency (KB-3-1) 14.8 µM | Potency (MCC-13) 26.4 µM | Potency (MKL-1) 7.43 µM | Potency (MKL-2) 1.87 µM | Potency (UISO) 13.2 µM

O=C(c1ccc(F)cc1)N1CCC[C@H](c2nc(-c3ccc(F)cc3)no2)C1
inactive: outcome (NIH3T3 [1]) | outcome (HACAT) | Potency (MCC-13) | Potency (MCC-26) | Potency (MKL-1) | Potency (MKL-2) | outcome (NIH3T3 [2]) | Potency (UISO)

c1ccc(CNc2nc(NCc3ccccc3)c3ccccc3n2)cc1
inactive: Potency (MCC-13) | Potency (MCC-26) | Potency (MKL-1) | Potency (UISO)
active: Potency (KB-3-1) 26.4 µM | Potency (MKL-2) 18.7 µM

C=CC(=O)Nc1cc(NC(=O)c2ccc(C)c(NC(=O)c3ccno3)c2)cc(C(F)(F)F)c1
inactive: max response (NIH3T3 [1]) -0.953% | outcome (HACAT) | Potency (MCC-13) | Potency (MCC-26)

Cc1ccc2nc(NCCN)c3ncc(C)n3c2c1
active: Potency (KB-3-1) 3.32 µM | Potency (MKL-2) 14.8 µM | Potency (UISO) 20.9 µM

Oc1ccc([C@@H]2Oc3ccc(O)cc3[C@@H]3CCC[C@@H]32)cc1
inactive: Potency (MCC-26)
active: Potency (KB-3-1) 14.8 µM | Potency (UISO) 18.7 µM

O=C(O)c1ccc(Nc2ncc3c(n2)-c2ccc(Cl)cc2C(c2c(F)cccc2F)=NC3)cc1
inactive: Potency (MCC-26) | Potency (MKL-2) | Potency (UISO)
active: Potency (KB-3-1) 18.7 µM and 5.8 µM

CCOC(=O)N1CCN([N+]([O-])=NOc2ccc([N+](=O)[O-])cc2C#N)CC1
active: Potency (KB-3-1) 16.6 µM | Potency (MCC-13) 2.64 µM | Potency (MKL-1) 1.66 µM | Potency (MKL-2) 1.18 µM

Oc1cc(-c2nc(-c3ccccc3)[nH]c2-c2ccncc2)ccc1Cl
inactive: max response (KB-3-1) -18.3% | Potency (MKL-1) | Potency (MKL-2) | Potency (UISO)

N#CC(=Cc1ccc(O)c(O)c1)C(=O)NCc1ccccc1
inactive: outcome (KB-3-1) | Potency (MCC-13) | Potency (MCC-26) | Potency (MKL-2)

CN1CCCN(C(=O)c2cccc(-c3ccc(C=C4C(=O)Nc5ccc(Cl)cc54)o3)c2)CC1
active: Potency (KB-3-1) 23.5 µM | Potency (MKL-1) 5.26 µM | Potency (MKL-2) 16.6 µM
inactive: Potency (MCC-26)
